High-throughput results as filed in PubChem.
Shown is part of a subset that was picked to be rich in hits.
IMPase Li cell = cell-permeable IMPase inhibitors with lithium potentiation. Potency, µM (highest dose often 59.4 µM), hits mostly inhibitors. CHO-M1 cells, IP1 TR-FRET (IP-One), carbachol + lithium. actives 0.35% (n = 210,000);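 note: IP1 builds up when IMPase is blocked and the TR-FRET signal falls; nearly all actives have a fitted effect of over 50% in size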
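Steps: plate 2000 CHO-M1 cells per well and culture 16–30 h; add compound and lithium; incubate 30 min, 37C; add d2-IP1 tracer and Eu cryptate anti-IP1 antibody in lysis buffer; read after 10 min at room temperature.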
ERK EGF block = inhibitors of EGF-stimulated ERK signaling pathway; HEK293-V1b, EGF-stimulated phospho-ERK AlphaScreen; Potency, µM (series often up to 11.5 µM), most hits filed as inhibitors; actives 0.41% (n = 130,000); AID 1454; note: nearly all actives have a fitted effect of over 55% in size
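Concentration-response of compounds against EGF-driven ERK phosphorylation in V1b-expressing HEK293 cells; 30 min preincubation, 5 min EGF, AlphaScreen detection; Normalized to DMSO basal and 25 nM EGF.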
NPSR antagonist = antagonists of human neuropeptide S receptor cAMP signaling. Q6W5P4. CHO-NPSR cells, cAMP TR-FRET, antagonist mode. Potency, µM (top dose mostly 38.3 µM), hits mostly inhibitors. actives 1% (n = 220,000); note: nearly all actives have a fitted effect of over 50% in size
Target sequence (Q6W5P4 whole entry, looked up): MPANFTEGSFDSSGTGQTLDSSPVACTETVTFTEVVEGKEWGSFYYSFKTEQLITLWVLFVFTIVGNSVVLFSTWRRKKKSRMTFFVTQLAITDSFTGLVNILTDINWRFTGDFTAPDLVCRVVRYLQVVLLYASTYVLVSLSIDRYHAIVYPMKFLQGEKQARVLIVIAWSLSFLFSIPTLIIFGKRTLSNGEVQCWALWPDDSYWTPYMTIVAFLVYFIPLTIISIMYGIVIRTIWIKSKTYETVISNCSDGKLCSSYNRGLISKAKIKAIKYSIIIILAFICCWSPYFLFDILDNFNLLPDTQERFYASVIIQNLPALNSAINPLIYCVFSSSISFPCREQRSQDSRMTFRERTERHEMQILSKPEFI
A number is an active result; – = inactive; ? = inconclusive; · = no result given; ! = a repeat was not active; [ ] = dose if it differs, or a comment. Calls come from the whole dose curve; as a rule, active = well fitted curve in the direction sought with a large enough effect; inconclusive = small, poorly fitted or top-dose-only effect, or another doubt; inactive = no such curve, though single readings can be large; an effect the other way counts as inactive or inconclusive.

SMILES | IMPase Li cell | ERK EGF block | NPSR antagonist
CNC(=O)[C@H]1O[C@@H](n2cnc3c(NCc4cccc(I)c4)ncnc32)[C@H](O)[C@@H]1O | – | · | ·
CCOC(=O)C1=C(C)Nc2nc3ccccc3n2C1c1ccc(O)cc1 (stereo not drawn) | · | – | –
COc1cc2nc(N3CCN(C(=O)c4ccco4)CC3)nc(N)c2cc1OC | – | – | –
COc1ccc2c(c1)[nH]c1c(N3CCN(Cc4ccc5c(c4)OCO5)CC3)ncnc12 | – | · | 13µM
COCCn1c(=O)c(-c2ccc(OC)cc2)nc2cnc(N3CCN(C)CC3)nc21 | – | · | ·
Clc1cccc2c1Sc1ccccc1CC2N1CCNCC1 (stereo not drawn) | – | 28.2µM | ?
O=C(Nc1nc(-c2cccs2)c(C(=O)C(F)(F)F)s1)c1ccco1 | 10µM | – | 10µM
COc1ccc(CC(=O)Nc2ccc(C(=O)Nc3nccs3)cc2)cc1OC | – | – | –
COc1ccccc1NC1=C(N2CCCCC2)C(=O)c2ccccc2C1=O | – | 25.1µM | –
O=C1C(Nc2ccccc2)=C(N2CCCCC2)C(=O)c2ccccc21 | – | · | –
O=S(=O)(c1ccc2c(c1)C(=NO)c1cc(S(=O)(=O)N3CCCCC3)ccc1-2)N1CCCCC1 | – | · | 2µM
CCOC(=O)c1cnc(-n2nc(C)cc2C)nc1Nc1ccccc1OC | – | · | –
CC(=O)OC(C)=O | – | · | ·
Cc1cc(N(C)C)ccc1N=Nc1ccc2ncccc2c1 | · | 20µM | –
CN(C)c1ccc(-c2cncnc2NCCN2CCOCC2)cc1 | – | · | ·
C[C@H]1[C@H](NC(=O)/C(=N/OC(C)(C)C(=O)O)c2csc(N)n2)C(=O)N1S(=O)(=O)O (stereo in doubt) | – | – | ·
O=C(c1ccc(F)cc1)C1CCN(CCn2c(=O)[nH]c3ccccc3c2=O)CC1 | – | – | 1.6µM!
COCOc1cc(OC)ccc1C(=O)/C=C/c1cccc(C(F)(F)F)c1 | – | – | ·
O=C(C1=C(O)C(=O)N(CCN2CCOCC2)C1c1cccnc1)c1cc2ccccc2o1 (stereo not drawn) | 10µM | · | –
COc1ccc2c(c1)C(=O)[C@@H](OC(=O)NCc1ccco1)[C@H](c1ccc(OC)c(Br)c1)O2 | – | – | ·
CCCCC(=O)NCCc1c(Cc2ccccc2)[nH]c2ccccc12 | – | – | ·
O=C1C(Nc2cccc(O)c2)=C(N2CCCCC2)C(=O)c2ccccc21 | – | · | ?
C[N+](C)(C)CCC(=O)c1cccc2ccccc12 | – | ? | 32µM
C[C@@](N)(C(=O)O)[C@@H]1C[C@@H]1C(=O)O | – | · | ·
O=C(CNS(=O)(=O)c1ccc2ccccc2c1)OCC(=O)c1ccc(Br)s1 | 1.78µM | · | ?
SMILES | IMPase Li cell | ERK EGF block | NPSR antagonist
CCCC(=O)N1CCN(c2ccc(NC(=O)c3ccc([N+](=O)[O-])o3)cc2)CC1 | – | – | 7.94µM
Nc1ncnc2c1ncn2[C@@H]1O[C@H](COP(=O)(O)OP(=O)(O)OP(=O)(O)OP(=O)(O)OC[C@@H]2O[C@H](n3cnc4c(N)ncnc43)[C@@H](O)[C@@H]2O)[C@H](O)[C@H]1O | – | – | ?
Cc1ccc2c(c1)[nH]c1c(N3CCN(Cc4ccccc4)CC3)ncnc12 | – | · | ?
O=C(CSc1nnc(-c2c[nH]c3ccccc23)o1)N(Cc1ccccc1)c1ccc(F)cc1 | – | – | 7.94µM
CCN(CC)CCNc1ncnc2c1[nH]c1ccc(OC)cc12 | – | · | ?
CN1CCN(Cc2c(O)c(Cl)cc3c(-c4ccccc4)cc(=O)oc23)CC1 | – | · | –
O=C(Nc1nc(-c2cccs2)c(C(=O)C(F)(F)F)s1)c1ccccc1 | – | ? | –
O=C(O)c1ccc(NS(=O)(=O)Cc2ccccc2)cc1 | – | · | ·
O=C(O)CCc1ccc(-c2ccc(Cl)cc2)o1 | – | · | –
CC(=O)/C(=C\c1ccccc1F)C(=O)c1ccccc1 | – | · | ·
Cc1cc(C(=O)COC(=O)CNS(=O)(=O)c2ccc3ccccc3c2)c(C)n1-c1ccccc1 | – | – | –
O=c1cnc2cnc(N3CCNCC3)nc2n1C1CC1 | – | · | ·
FC(F)(F)c1cc(NC(=S)N2c3ccccc3-n3cccc3[C@H]2c2cccnc2)cc(C(F)(F)F)c1 | – | · | ·
CC12C=CC(=O)C=C1[C@@H](F)CC1C2C(O)CC2(C)C1CC[C@]2(O)C(=O)CO (stereo partly drawn) | – | · | ·
CCCOc1ccc(/C(O)=C2\C(=O)C(=O)N(CCCN(C)C)C23C(=O)N(C)c2ccccc23)cc1 (stereo not drawn) | · | · | –
Clc1ccc2c(c1)C(N1CCNCC1)Cc1ccccc1S2 (stereo not drawn) | – | ? | ?
Cc1ccc2[nH]c3c(N4CCN(Cc5ccccc5)CC4)ncnc3c2c1 | – | · | 13µM
O=C1Oc2ccccc2C(=O)/C1=C\N1C(=O)N/C(=C\c2ccccc2O)C1=O | – | · | ·
O=C(CCCn1c(=O)[nH]c2ccccc2c1=O)Nc1ccc(F)cc1 | – | – | –
O=C(Nc1ccc(N2CCCC2)c(Cl)c1)c1ccco1 | – | · | –
O=C(Cn1cc(C(F)(F)F)cc(Cl)c1=O)Nc1cccc(Cl)c1 | 10µM | – | –
O=C(Cn1cc(C(F)(F)F)cc(Cl)c1=O)Nc1cc(Cl)cc(Cl)c1 | – | – | –
CC1(C)[C@@H](O[C@H]2O[C@H](C(=O)O)[C@@H](O)[C@H](O)[C@H]2O[C@@H]2O[C@H](C(=O)O)[C@@H](O)[C@H](O)[C@H]2O)CC[C@]2(C)[C@H]3C(=O)C=C4[C@@H]5C[C@@](C)(C(=O)O)CC[C@]5(C)CC[C@@]4(C)[C@]3(C)CC[C@@H]12 | – | · | ·
COc1ccccc1N=Nc1nc(-c2ccccc2)c(-c2ccccc2)[nH]1 | – | ? | 12.6µM
O=C(O)CCC(=O)c1cccc2ccccc12 | – | · | –
SMILES | IMPase Li cell | ERK EGF block | NPSR antagonist
COc1cccc(-c2cc(=O)c3ccccc3o2)c1N | – | 5.01µM! | –
Oc1ccc(CN2CCc3ccccc3C2)c2cccnc12 | – | · | 4µM
Cc1ccc(C#N)cc1 | – | · | ·
CC(N)(Cc1ccc(O)c(O)c1)C(=O)O (stereo not drawn) | – | – | –
COc1ccc(Oc2ncc3nc(-c4cccs4)c(=O)n(C)c3n2)cc1 | – | ? | ·
COC(=O)C1(C(=O)OC)C[C@H]2CON=C2[C@H]1c1ccccc1 | – | – | ·
CCOC(=O)c1c(-c2ccc(Cl)cc2)cn2ccccc12 | 28.2µM | · | –
S=C(Nc1ccccn1)c1ccccn1 | – | – | 2µM
O=C(Nc1ccc(N2CCCC2)c(Cl)c1)c1ccc([N+](=O)[O-])o1 | – | ? | 7.94µM
c1cncc(-c2cncnc2NC2CCNCC2)c1 | – | · | ·
CC1CCN(c2nc(-c3ccccc3)c(C#N)c(=O)[nH]2)CC1 | – | · | 12.6µM
Cc1ccc(C(=O)NC(=S)/C=C2\N(C)c3ccccc3C2(C)C)cc1 | – | 25µM | –
CCc1nc2sc3ccccc3c(=O)c2c(=O)n1Cc1ccco1 | – | – | –
CC(NC(=O)C1CCC(CNc2c(N3CCCCC3)c(=O)c2=O)CC1)c1ccccc1 (stereo not drawn) | · | – | –
O=C1C=CC(=O)C2=C1C1c3ccccc3C2c2ccccc21 | – | – | ·
COc1cc(/C=C2/C(=O)NN(c3cccc(C)c3)C2=O)ccc1OC(=O)c1ccco1 | – | 25.1µM | ?
O[C@@H](c1cc(-c2ccc(Cl)cc2)nc2ccccc12)C1CCCCN1 (stereo partly drawn) | – | · | ·
